Source: PubChem BioAssay AID1076 (NMMLSC, 2008)
Calls of active or inactive are those of the source.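 How the source made its calls: active means cell event count below 40, meaning activity score above 60 where score is 100 minus count; inactive means the rest.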

Experiment: LNCaP cell loss by flow event count, confirmation, cytotoxicity control for prostate differentiation activator project, single point (AID 1076);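 further: counts scatter-gated live cells after medium removal discards detached dead cells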
Conditions: flow cytometry event count, 4 d, at 100 µM, stronger effect = lower value

Row | Compound | cell event count
1 | CCOC(=O)N1CCN(S(=O)(=O)c2ccc(C(=O)Nc3nc4ccccc4s3)cc2)CC1 | 145 (inactive)
2 | N=c1n(CCO)c2ccccc2n1CCOc1ccc(Cl)cc1Cl | 18 (inactive)
3 | CCc1ccc(-c2nc(CN3CCC(C(=O)N4CCN(c5ccccc5)CC4)CC3)c(C)o2)cc1 | 9 (inactive)
4 | O=C(CSc1c[nH]c2ccccc12)N1CCOCC1 | 297 (inactive)
5 | CCOc1cccc2cc(-c3cn4cc(C)ccc4n3)c(=O)oc12 | 267 (inactive)
6 | O=C(NCCCN1CCN(c2cccc(Cl)c2)CC1)C1CCC(=O)N1Cc1ccccc1Cl (stereo unspecified) | 12 (inactive)
7 | c1ccc(OCCCn2nnc(-c3cccnc3)n2)cc1 | 123 (inactive)
8 | COc1ccc(N2CCN(CCCNC(=O)C3CCCN(S(=O)(=O)c4cnc[nH]4)C3)CC2)cc1 (stereo unspecified) | 31 (inactive)
9 | COc1ccc(-c2nc(CN3CCC(C(=O)N4CCc5ccccc54)CC3)c(C)o2)cc1OC | 16 (inactive)
10 | Cc1cc(N2CCN(C)CC2)nc2ccc(NC(=O)c3ccc4c(c3)OCO4)cc12 | 57 (inactive)
11 | Cc1cccc(N2CCN(C(=O)CCNC(=O)Cn3ccc4ccccc4c3=O)CC2)c1C | 8 (inactive)
12 | O=C(CCn1c(=O)oc2ccccc21)NCCCN1CCN(c2ccc(F)cc2)CC1 | 213 (inactive)
13 | CCOC(=O)N1CCN(C(=O)C2CCCN(Cc3nc(-c4ccc(Cl)cc4)oc3C)C2)CC1 (stereo unspecified) | 10 (inactive)
14 | O=C(NCCCN1CCN(c2cccc(Cl)c2)CC1)c1nc(-c2ccncc2)no1 | 166 (inactive)
15 | COC(=O)c1cc2oc3ccccc3c2n1CC(=O)Nc1ccccc1OC | 169 (inactive)
16 | Cc1ccccc1-c1nc(CN2CCC(C(=O)NCc3ccco3)CC2)c(C)o1 | 158 (inactive)
17 | COc1ccc(N2CCN(CCCNC(=O)C3(S(=O)(=O)c4ccc(Cl)cc4)CC3)CC2)cc1 | 93 (inactive)
18 | CCOC(=O)c1ccccc1NC(=O)Cn1c(-c2nonc2N)nc2ccccc21 | 72 (inactive)
19 | O=C(NCc1ccc(Cl)cc1)c1noc2c1CCCC2 | 311 (inactive)

Row | Compound | cell event count
20 | COc1ccc2nc3oc(C(=O)NCc4cccs4)cc3cc2c1 | 307 (inactive)
21 | Nc1ccc(-c2nc3c(Cl)c(N)ccc3[nH]2)cc1 | 183 (inactive)
22 | O=C(Nc1ccc2oc(Cc3ccc(Cl)cc3)nc2c1)c1cccnc1 | 17 (inactive)
23 | CCOc1nc(-c2ccccc2O)nc2ccccc12 | 252 (inactive)
24 | CCOc1ccc(-c2cc(C(=O)NCCCN3CCN(CC)CC3)c3ccccc3n2)cc1 | 39 (inactive)
25 | CCOC(=O)Cn1nc(-c2ccc(Cl)cc2)cc1N | 70 (inactive)
26 | O=C(CN1CCN(Cc2ccc3c(c2)OCO3)CC1)N1CCc2[nH]c3ccc(F)cc3c2C1 | 24 (inactive)
27 | CCc1nnc(NC(=O)CSc2nc3ccccc3s2)s1 | 209 (inactive)
28 | Cn1c(C(=O)NCCCN2CCN(c3cccc(Cl)c3)CC2)cc2c(=O)n(C)c3ccccc3c21 | 46 (inactive)
29 | CCN1CCN(c2ncc(C(=O)Nc3cc(Cl)c(OC)cc3OC)c3ccccc23)CC1 | 41 (inactive)
30 | Cc1ccc(C)c(N2CCN(C(=O)CCNC(=O)Cn3ccc4ccccc4c3=O)CC2)c1 | 76 (inactive)
31 | CC(C)(C)OC(=O)N1CCC(C(=O)N2CCCCCC2)CC1 | 223 (inactive)
32 | Nc1ccc(-n2ccnc2)cc1 | 173 (inactive)
33 | Cc1oc(-c2ccc(Cl)cc2)nc1CN1CCCC(C(=O)NCc2ccccn2)C1 (stereo unspecified) | 34 (inactive)
34 | Cc1cccc(-c2nc(CN3CCCC(C(=O)NC4CCCCC4)C3)c(C)o2)c1 (stereo unspecified) | 28 (inactive)
35 | Cc1nc2c3cnn(-c4ccccc4)c3ncn2n1 | 159 (inactive)
36 | Cn1c(=O)cc(OCC(=O)NCCCN2CCN(c3cccc(Cl)c3)CC2)c2ccccc21 | 10 (inactive)
37 | CN(CC(O)COc1ccc(OCC(O)CN(C)C2CCCCC2)cc1)C1CCCCC1 (stereo unspecified) | 249 (inactive)
38 | Cc1cccc(-c2nc(CN3CCCC(C(=O)NC4CCCCCC4)C3)c(C)o2)c1 (stereo unspecified) | 17 (inactive)

Same assay, conditions: flow cytometry event count, 4 d, event count, at 10 µM, stronger effect = lower value

Row | Compound | cell event count
39 | CCOC(=O)N1CCN(S(=O)(=O)c2ccc(C(=O)Nc3nc4ccccc4s3)cc2)CC1 | 172
40 | N=c1n(CCO)c2ccccc2n1CCOc1ccc(Cl)cc1Cl | 272
41 | CCc1ccc(-c2nc(CN3CCC(C(=O)N4CCN(c5ccccc5)CC4)CC3)c(C)o2)cc1 | 254
42 | O=C(CSc1c[nH]c2ccccc12)N1CCOCC1 | 149
43 | CCOc1cccc2cc(-c3cn4cc(C)ccc4n3)c(=O)oc12 | 300
44 | O=C(NCCCN1CCN(c2cccc(Cl)c2)CC1)C1CCC(=O)N1Cc1ccccc1Cl (stereo unspecified) | 239
45 | c1ccc(OCCCn2nnc(-c3cccnc3)n2)cc1 | 126
46 | COc1ccc(N2CCN(CCCNC(=O)C3CCCN(S(=O)(=O)c4cnc[nH]4)C3)CC2)cc1 (stereo unspecified) | 92.5
47 | COc1ccc(-c2nc(CN3CCC(C(=O)N4CCc5ccccc54)CC3)c(C)o2)cc1OC | 298
48 | Cc1cc(N2CCN(C)CC2)nc2ccc(NC(=O)c3ccc4c(c3)OCO4)cc12 | 278
49 | Cc1cccc(N2CCN(C(=O)CCNC(=O)Cn3ccc4ccccc4c3=O)CC2)c1C | 246
50 | O=C(CCn1c(=O)oc2ccccc21)NCCCN1CCN(c2ccc(F)cc2)CC1 | 127
51 | CCOC(=O)N1CCN(C(=O)C2CCCN(Cc3nc(-c4ccc(Cl)cc4)oc3C)C2)CC1 (stereo unspecified) | 126
52 | O=C(NCCCN1CCN(c2cccc(Cl)c2)CC1)c1nc(-c2ccncc2)no1 | 462
53 | COC(=O)c1cc2oc3ccccc3c2n1CC(=O)Nc1ccccc1OC | 184
54 | Cc1ccccc1-c1nc(CN2CCC(C(=O)NCc3ccco3)CC2)c(C)o1 | 296
55 | COc1ccc(N2CCN(CCCNC(=O)C3(S(=O)(=O)c4ccc(Cl)cc4)CC3)CC2)cc1 | 136
56 | CCOC(=O)c1ccccc1NC(=O)Cn1c(-c2nonc2N)nc2ccccc21 | 122
57 | O=C(NCc1ccc(Cl)cc1)c1noc2c1CCCC2 | 380

Row | Compound | cell event count
58 | COc1ccc2nc3oc(C(=O)NCc4cccs4)cc3cc2c1 | 304
59 | Nc1ccc(-c2nc3c(Cl)c(N)ccc3[nH]2)cc1 | 206
60 | O=C(Nc1ccc2oc(Cc3ccc(Cl)cc3)nc2c1)c1cccnc1 | 96
61 | CCOc1nc(-c2ccccc2O)nc2ccccc12 | 250
62 | CCOc1ccc(-c2cc(C(=O)NCCCN3CCN(CC)CC3)c3ccccc3n2)cc1 | 156
63 | CCOC(=O)Cn1nc(-c2ccc(Cl)cc2)cc1N | 22
64 | O=C(CN1CCN(Cc2ccc3c(c2)OCO3)CC1)N1CCc2[nH]c3ccc(F)cc3c2C1 | 234
65 | CCc1nnc(NC(=O)CSc2nc3ccccc3s2)s1 | 142
66 | Cn1c(C(=O)NCCCN2CCN(c3cccc(Cl)c3)CC2)cc2c(=O)n(C)c3ccccc3c21 | 251
67 | CCN1CCN(c2ncc(C(=O)Nc3cc(Cl)c(OC)cc3OC)c3ccccc23)CC1 | 301
68 | Cc1ccc(C)c(N2CCN(C(=O)CCNC(=O)Cn3ccc4ccccc4c3=O)CC2)c1 | 148
69 | CC(C)(C)OC(=O)N1CCC(C(=O)N2CCCCCC2)CC1 | 123
70 | Nc1ccc(-n2ccnc2)cc1 | 126
71 | Cc1oc(-c2ccc(Cl)cc2)nc1CN1CCCC(C(=O)NCc2ccccn2)C1 (stereo unspecified) | 168
72 | Cc1cccc(-c2nc(CN3CCCC(C(=O)NC4CCCCC4)C3)c(C)o2)c1 (stereo unspecified) | 170
73 | Cc1nc2c3cnn(-c4ccccc4)c3ncn2n1 | 145
74 | Cn1c(=O)cc(OCC(=O)NCCCN2CCN(c3cccc(Cl)c3)CC2)c2ccccc21 | 280
75 | CN(CC(O)COc1ccc(OCC(O)CN(C)C2CCCCC2)cc1)C1CCCCC1 (stereo unspecified) | 118
76 | Cc1cccc(-c2nc(CN3CCCC(C(=O)NC4CCCCCC4)C3)c(C)o2)c1 (stereo unspecified) | 222
